According to PubChem BioAssay (NCI):
This is part of a sample that, as a whole, favours compounds with a hit. Of some 79,000 tested, about 15% had one in any assay. A number with no mark means an inactive call. Activity calls are given as the source filed them. Rule as the data show it: active = growth inhibition above about 70%; inactive = the rest.

Experiment: NCI Yeast Anticancer Drug Screen. Data for the mec2-1 strain (AID 157)
Conditions: S. cerevisiae mec2-1 strain, at 50.0 µM (retest, dose inferred, filed as 5.0), hits give high values
How it was run: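 Growth inhibition is read against vehicle-treated controls after compound exposure of the mec2-1 yeast strain, which is defective in DNA damage repair or cell cycle control.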

SMILES	growth inhibition
Cc1ccc2c(c1)CC1(C2)Cc2ccc(C)cc2C1=O (stereo not given)	85% (active)
NC1=CC(=O)c2ccccc2C1=O	48%
CCCCC(CC(=O)O)c1ccc(Cl)cc1 (stereo not given)	17%
OCCOCCO[P+]1(OCCOCCO)n2c3ccc2C(c2ccccc2)=C2C=CC(=N2)C(c2ccccc2)=c2ccc(n21)=C(c1ccccc1)C1=NC(=C3c2ccccc2)C=C1	99% (active)
Clc1ccc2[nH]c(-c3ccccc3)c(-c3ccccn3)c2c1	98% (active)
COc1cc(NS(C)(=O)=O)ccc1Nc1c2ccccc2nc2ccccc12	57%
COC1/C=C/OC2(C)Oc3c(C)c(O)c4c(c3C2=O)C(=O)C=C(NC(=O)/C(C)=C\C=C\C(C)C(OC=O)C(C)C(O)C(C)C(OC(C)=O)C1C)C4=O (stereo not given)	3%
COc1ccc(CN(C)c2c(C)ccc3ccccc23)cc1	58%
CCOC(=O)c1c(-c2ccccc2)csc1NC(=O)CBr	99% (active)
Nc1nc2nc(I)[nH]c2c(=O)[nH]1	-16%
CC(CN(CC(=O)O)CC(=O)O)N(CC(=O)O)CC(=O)O.[Cl][Pd][Cl] (stereo not given)	87% (active)
COC(=O)c1nc(=S)[nH]c(C(=O)OC)c1C(=O)c1ccc2ccccc2c1	97% (active)
O=C(Nc1ccccc1)OCCc1ccc(Br)cc1	-31%
O=C(CCN1CCCCC1)/C(=C\c1ccc(Cl)cc1)c1ccccc1	99% (active)
FC(F)(F)c1nc(S)cc(=S)[nH]1	17%
CCCCC(=O)N/N=C/c1ccc([N+](=O)[O-])s1	94% (active)
CSC(=S)N/N=C(\C)c1nccnc1C	99% (active)
CC(=O)Oc1cc2c(cc1OC(C)=O)OCC(c1ccccc1)C2 (stereo not given)	48%
O=Cc1ccc(O)c2ccccc12	47%
CC(=O)N(C1=C(Cl)C(=O)c2ccccc2C1=O)c1ccc(Cl)cc1	99% (active)

SMILES	growth inhibition
Cn1c2c(c3ccccc31)CCN1C[C@@H]3CCCC[C@H]3C[C@@H]21	2%
CCOc1ncc(Cl)c(OCC)n1	-2%
C=C1C(=O)OC2C1CC1OC2C(C)CCC/C(C)=C\CCC1(C)O (stereo not given)	25%
CCCCN(CCCC)CCC(O)(c1ccc(OC)c2ccccc12)C(O)(CCN(CCCC)CCCC)c1ccc(OC)c2ccccc12 (stereo not given)	100% (active)
CS/C(N)=N/NC(=O)CCC(=O)Nc1cc(Cl)c(Cl)cc1Cl	-2%
COc1ccc(OC)c(N=Nc2c(C)[nH]n(C(N)=S)c2=O)c1	34%
O=C(CC(=O)c1ccccc1)CC1(O)CCCCC1	16%
Nc1ccc2ccccc2c1Cc1c(O)ccc2ccccc12	98% (active)
CC[n+]1c(/C=C/c2cc(C(=O)OC)n3c2sc2ccccc23)sc2ccccc21	99% (active)
O=CNc1ccc2c(c1)Cc1cc(NC=O)ccc1-2	25%
O=C1CC(c2ccccc2)C(=O)N2C(=O)CC(c3ccccc3)C(=O)N12 (stereo not given)	3%
CN1CCN(CCOC(=O)N2c3ccccc3Sc3ccccc32)CC1	-2%
COc1nc(Nc2ccc(/C=C/c3ccc(Nc4nc(OC)nc(N(CCO)CCO)n4)cc3S(=O)(=O)O)c(S(=O)(=O)O)c2)nc(N(CCO)CCO)n1	37%
NNC(=O)NN=C(c1ccccc1)c1ccccc1	1%
CCOC(=O)C(Br)C(Br)c1cccc([N+](=O)[O-])c1 (stereo not given)	100% (active)
CCCCCCC(O)C(CO)CCCCC (stereo not given)	96% (active)
Oc1c(Br)c(Br)c(O)c(Br)c1Br	33%
CC(=O)n1nc2c(c1CC(C)C)C(=O)C(Nc1ccccc1)=CC2=O	100% (active)
CC(C)(CCBr)[N+](=O)[O-]	-54%
Nc1ccccc1SCc1csc(-c2ccc(Cl)cc2)n1	98% (active)
